Assay outcomes deposited in PubChem by National Center for Advancing Translational Sciences (NCATS).
KAT2A inh: blocks human GCN5L2 histone acetyltransferase. GCN5L2 HAT assay, ThioGlo1 CoA-SH fluorescence. AID 504327. 390,000 compounds, 0.21% hits. Potency, µM (titrated, usually from 58.9 µM), for inactives: at the highest dose activity change, negative = inhibition, most hits filed as inhibitors
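Fluorescence readout, Ex340nm/Em540nm: ThioGlo1 (50uM final) reacts with free CoA thiol released as 20nM GCN5L2 acetylates H3(1-25) peptide (75uM) using acetyl-CoA (70uM). Compound and enzyme sat 15 min beforehand; 20 min room-temperature reaction.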
DT40 TDP1 no CPT: qHTS for Inhibitors of human tyrosyl-DNA phosphodiesterase 1 (TDP1): qHTS in cells in absence of CPT; AID 686978, 2013; 420,000 compounds, 15% hits; DT40 Tdp1-/- hTDP1 cells, no CPT, ATP luminescence, 48 h; Potency, µM (highest dose often 46.2 µM), for the others: top-dose activity change, negative = growth inhibition, hits mostly inhibitors; note: nearly all actives have a fitted effect of over 55% in size
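Luminescent ATP content (CellTiter-Glo) served as the growth readout. Knockout chicken DT40 cells expressing human TDP1 were exposed to compounds without camptothecin for a minimum 48 hr at 37 °C.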
DT40 TDP1 CPT: growth inhibition of DT40 Tdp1-/-;hTDP1 cells with camptothecin (screen for TDP1 inhibitors); chicken DT40 Tdp1-/-;hTDP1 cells + 20 nM CPT, ATP luminescence, 48 h; Potency, µM (highest dose often 46.2 µM), for inactives: at the highest dose activity change, negative = growth inhibition, most hits filed as inhibitors; 420,000 compounds, 12% hits; AID 686979; note: nearly all actives have a fitted effect of over 55% in size
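Chicken DT40 Tdp1-/- cells stably complemented with human TDP1 were seeded at 400 cells/well in medium containing 20 nM camptothecin, exposed to pin-transferred compounds, and grown at 37 °C for at least 48 hr. Viability was read as ATP luminescence.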
PLK1 PBD inh: inhibitors of human PLK1 polo-box domain binding | P53350 | Plk1 PBD binding of FITC phosphopeptide, fluorescence polarization | Potency, µM, inactives show max response, negative = inhibition, usual class: inhibitors | 360,000 compounds, 2.8% hits | AID 720504; note: series mostly up to about 57 µM; nearly all actives have a fitted effect of over 65% in size
TDP1 inh: blocks human tyrosyl-DNA phosphodiesterase 1 | Q9NUW8 | recombinant TDP1, AlphaScreen DNA substrate cleavage | Potency, µM (top dose mostly 130 µM), for inactives: top-dose activity change, negative = inhibition, actives largely listed as inhibitors | 350,000 compounds, 0.28% hits; note: nearly all actives have a fitted effect of over 40% in size
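Here, a 5' biotin and 3' phosphotyrosine-FITC DNA oligonucleotide reports Tdp1 activity: intact substrate bridges AlphaScreen beads, while cleavage leaves a 3' phosphate and drops signal. All incubations at room temperature.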
VDR inh: blocks the human vitamin D receptor; P11473; VDR-SRC2-3 peptide fluorescence polarization, 2 h; Potency, µM, inactives show max response, negative = inhibition, hits mostly inhibitors; 400,000 compounds, 0.93% hits
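Two reagent solutions held at 4 deg C in the dark were dispensed, compounds pinned at 23 nl, and the mixture incubated 2 h at room temperature. Read-out: fluorescence polarization of VDR–SRC2-3 peptide binding.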
Starred values were filed as active, the others as inactive; ? = inconclusive; · = not tested or not shown; [ ] = dose if it differs, or a comment. A selection: hits, their analogues and other compounds. The true share with any hit is near 18%. Calls come from the whole dose curve; as a rule, active = well fitted curve in the direction sought with a large enough effect; inconclusive = small, poorly fitted or top-dose-only effect, or another doubt; inactive = no such curve, though single readings can be large; an effect the other way counts as inactive or inconclusive. % is set by controls: 0 for no effect and ±100 for the full control effect; potency is the fitted concentration of half-maximal effect.

SMILES	KAT2A inh	DT40 TDP1 no CPT	DT40 TDP1 CPT	PLK1 PBD inh	TDP1 inh	VDR inh
CCN1C(=NCc2cc(OC)c(OC)c(OC)c2)N[C@@H](c2cccc(F)c2)C(C(=O)OC)=C1C	-4%	·	·	·	·	·
Cc1cccc(OCc2nnc(NC(=O)Cc3cccs3)s2)c1	5%	-20%	-8%	-9%	5%[56.1 µM]	-2%
CC(=O)c1sc(NC(=O)C2CCN(c3ncnc4sc(C)c(C)c34)CC2)nc1-c1ccccc1	-3%	?	?	-4%	·	4%
Oc1c(N=NC(=S)Nc2ccccc2F)c2ccccc2n1Cc1cccc(Cl)c1	-6%	6.5µM*	6.5µM*	-2%	9%	4%
O=C(Cn1nc(N2CCN(c3ccccc3)CC2)ccc1=O)NCc1ccccc1F	-2%	?	-26%	·	5%	12%
C[C@@H]1CN(Cc2ccc3c(c2)CN(Cc2cccn2-c2cccnc2)CCO3)C[C@H](C)O1	·	15µM*	-2%[9.04 µM]	·	·	·
CC1=C(c2ccccc2)[N+](=O)C2(CCCC2)N1[O-]	-3%	7%	-20%	0%	5%	-18%
CSCCC(NS(=O)(=O)c1ccccc1F)C(=O)N1CCCCCC1 (stereo unspecified)	-11%	14%	-16%	-5%	·	14%
CN(C)Cc1c(O)ccc2cc(-c3nc4ccccc4n3C)c(=O)oc12	?	4%	-2%	-13%	3%	7%
Cc1nn(CC(=O)NCCc2ccccc2)c(=O)c2ccccc12	-3%	-3%	-3%	-3%	6%	16%
COc1cc(NC(=O)c2cc3ccccc3o2)ccc1NC(=O)c1ccco1	-16%	-28%	-4%	-10%	3%	12%
COC(=O)N[C@H](c1ccccc1)C(C(C)=O)C(=O)OC (stereo partly specified)	·	·	·	·	8%	0%
COc1cc(-c2nc3cnccn3c2Nc2ccccc2)ccc1O	-4%	18µM*	23µM*	2%	-5%	-13%
COc1ccc(NC(=S)NNC(=O)CNc2ccc(Cl)cc2)cc1	-7%	-30%	?	27µM*	11%	-16%
Cc1ccc(CC(=O)N(Cc2ccccc2)c2ccccn2)cc1	23%	?	?	-2%	-3%	7%
COc1ccccc1-c1cc(NC=O)c2ncc(-c3cccc(C(C)=O)c3)n2c1	·	7.3µM*	6.5µM*	-2%	·	·
COc1ccc(C(C)=O)cc1CSCCC(=O)O	?	-7%	-11%	?	2%	-3%
CCOC(=O)Cn1c(=O)c2c(nc(Br)n2Cc2ccccc2Cl)n(C)c1=O	0%	23µM*	18µM*	-1%	1%	4%
O=[N+]([O-])c1cc(/C=N/NC(=S)Nc2ccccc2Cl)ccc1Cl	-2%	12µM*	?	6%	3%	?
c1ccc(Cc2nnc3sc(C4COc5ccccc5O4)nn23)cc1 (stereo unspecified)	-4%	?	?	15µM*	5%	?
O=C(Cn1cnc2c(nnn2Cc2ccc(F)cc2)c1=O)N1CCCCC1	14%	-13%	0%	1%	-1%	0%
CCC1CCC(C(=O)NC(C(=O)Nc2cccc(OC)c2)C(C)C)CC1 (stereo unspecified)	-6%	-30%	-26%	·	0%	-12%
Cc1nc(-c2cccc(S(=O)(=O)N3CC(C)CC(C)C3)c2)cs1 (stereo unspecified)	-3%	13µM*	?	2%	3%	5%
COc1ccccc1-c1cc(C(F)(F)F)nc(S(=O)(=O)CCCC(=O)NCc2ccc(F)cc2)n1	-6%	4.1µM*	2.9µM*	-22%	0%	?
